Growth data for 29 molecules are collected here from PubChem BioAssay (NCI).

What all share (experiment): NCI-60 one-dose screen, 48 h (100 = growth as untreated, 0 = no growth, -100 = all killed)
What all share (details): 10 µM unless noted

Test [1] relates to SR leukemia.
In test [2] the test system is RPMI-8226 leukemia.
In test [3] the test system is OVCAR-8 ovarian.
Test [4] concerns OVCAR-5 ovarian.
Test [5] deals with OVCAR-4 ovarian.
The subject of test [6] is SK-OV-3 ovarian.
Test [7] has as its system IGROV1 ovarian.
In test [8] the test system is OVCAR-3 ovarian.
The subject of test [9] is HS 578T breast.
The test system of test [10] is NCI/ADR-RES ovarian.

Compounds without any hit were thinned out: in the full panel of roughly 83,000, 20% have a hit.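 Growth was measured after 48 h exposure to one concentration of compound in 96-well plates. Values under 10 count as active.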 A number with no mark means an inactive call. Activity calls are given as the source filed them.

As for `CCCCOc1ccc(/C=C2/SC(N3CCCC3)=NC2=O)cc1`, the growth in test [1] was 91.1%; in test [2] it was 84.8%; in test [3] it was 99.7%; in [4], 90.1%; in test [5], 80.6%; in test [6] it was 96.9%. The growth in test [7] is 95.1%; in [8], 106%; in test [9], 116%; in test [10], 90.8%.

In the case of `C=C1CCC2C3(C)COC(c4ccc(N(C)C)cc4)OC3CCC2(C)C1C/C=C1/C(=O)OCC1O` (stereo not given), the growth in [1] was 21.9%; in test [2] it was -52.9% (active); in [3], 47.5%; in test [4] it was 96.3%; in [5], 68.3%; in test [6], 84%. For the same molecule, the growth was 39.3% in test [7] and 65.1% in test [10].

Regarding `Cn1c2ccc(Br)cc2c2c3c(c4c5ccccc5[nH]c4c21)C(=O)N(O)C3=O`, the growth was 0.179% (active) in [1]; -29.5% (active) in test [2]; -27.2% (active) in test [3]; -6.8% (active) in [4]; 3.5% (active) in [5]; -84.2% (active) in test [6]. Besides, the growth in test [7] is -79.4% (active); in [8], -86.2% (active); in test [9], 1.47% (active); in [10], 26.3%.

`Cc1ccc2nc(-c3cc4c([nH]c5ccccc54)c(-c4ccc(F)c(F)c4)n3)[nH]c2c1`: the growth in test [1] was -18.8% (active); in test [2], 47.4%; in test [3] it was 78.3%; in [4], 113%; in [5], 69%; in [6], 109%. For the same molecule, the growth in [8] is 96.7%; in test [9] it was 108%; in test [10], 83%.

For the molecule `O=C1Nc2ccc3c(c2/C1=C\c1cc2c(cc1Br)OCO2)OCO3`, the growth in test [1] is 29.3%; in [2] it was 14.4%; in test [3], 35%; in [4] it was 65.2%; in [5], -45.5% (active); in test [6], 2.7% (active). Also, the growth in test [7] is -7.11% (active); in test [9] it was -14.5% (active); in [10] it was 1.49% (active).

Turning to `CCO/C=N/C1=C(C#N)C(c2ccc(Cl)cc2)c2c(c3ccc(C)cc3[nH]c2=O)O1` (stereo not given), the growth was 86.7% in [1]; 30.2% in test [2]; 89.7% in test [3]; 83.1% in [4]; 85% in test [5]; 85.7% in [6]. The growth in [7] was 68.4%; in test [8] it was 103%; in [9] it was 48.8%; in [10], 96.1%.

Consider `NC(=O)c1c(NC(=S)Nc2ccc(OC(F)(F)F)cc2)sc2c1CCC1(C2)OCCO1`, for which the growth is 92.1% in test [1]; 93.2% in test [2]; 99.7% in [3]; 91.9% in test [4]; 95.3% in test [5]; 89.9% in test [6]. For the same molecule, the growth is 96.3% in test [7], 109% in test [8], 79.5% in [9] and 98.9% in test [10].

Regarding `N/C(=N\C(N)=N\c1nc2ccccc2s1)c1ccncc1`, the growth was 19.7% in [1]; 45.8% in test [2]; 75.6% in test [3]; 96.6% in test [4]; 100% in test [5]; 89.4% in test [6]. For the same molecule, the growth is 58.2% in [7], 39.7% in test [8], 80.3% in test [9] and 33% in test [10].

With `O=[N+]([O-])c1cc(Cl)c2[nH]c3c(Cl)cc([N+](=O)[O-])cc3c2c1`, the growth in test [1] was 2.53% (active); in [2], 3.11% (active); in [3], -2.33% (active); in test [4], 9.08% (active); in test [5], -24.8% (active); in test [6], -11.9% (active). In addition, the growth was 9.12% (active) in test [7], 16.8% in test [8] and 6.85% (active) in test [10].

As for `Nc1ccc(C(=O)CSc2nc3ccccc3[nH]2)cc1`, the growth is 110% in [1]; 103% in test [2]; 105% in [3]; 102% in [4]; 110% in test [5]; 105% in test [6]. Further, the growth in test [7] was 112%; in test [8], 107%; in test [9], 109%; in test [10] it was 99.3%.

With `OCc1ncc(-c2ccccc2)s1`, the growth in [1] was 107%; in test [2], 87.6%; in test [3], 107%; in [4], 92.2%; in [5], 97.5%; in test [6], 99.4%. In addition, the growth in test [7] was 113%; in [8], 101%; in test [9], 108%; in test [10], 22.1%.

For `COc1cc2c(cc1O)CCN1C[C@@H](CC(C)C)[C@@H](O)C[C@@H]21`, the growth is 103% in [1]; 92.5% in test [2]; 101% in test [3]; 94.3% in test [4]; 98.6% in test [5]; 107% in test [6]. The growth in test [8] is 108%; in [9] it was 114%; in test [10], 98.2%.

For `Cn1ncc2c(Sc3ccc(Cl)cc3)ncnc21`, the growth was 53.6% in test [1]; 48.5% in [2]; 101% in test [3]; 109% in test [4]; 95.7% in test [5]; 94.2% in test [6]. Moreover, the growth in [7] was 87.4%; in test [10], 103%.

Take `Cc1ccc(S(=O)(=O)n2cc(C(=O)C(=O)N3CCOCC3)c3ccccc32)cc1`: the growth was 77.8% in test [1]; 59.6% in [2]; 91.5% in [3]; 85.7% in test [4]; 89.1% in test [5]; 97.9% in [6]. In addition, the growth in [8] was 91.4%; in test [9] it was 101%; in test [10], 75.1%.

With `COc1ccc(CN2CCc3c(Sc4ccccc4)nc(N)nc3C2=O)c(OC)c1`, the growth was 43.3% in test [1]; -6.07% (active) in test [2]; 44.8% in [3]; 82.3% in [4]; 44.3% in test [5]; 82.2% in [6]. Also, the growth in test [8] was 57.1%; in test [9], 74.3%; in test [10] it was 49.7%.

For the molecule `CCN(CC)c1ccc(CNc2ccnc3ccccc23)cc1`, the growth in test [1] was 9.72% (active); in [2] it was 25.2%; in test [3] it was 47.4%; in [4], 81.7%; in test [5] it was 17.1%; in test [6], 61.4%. In addition, the growth in test [7] was 78.2%; in [8], 52.5%; in [9] it was 90.1%; in test [10], 40%.

`CC(C)(C)n1cc(-c2ccnc(NCCCNS(=O)(=O)c3ccccc3)c2)c(-c2cccc(O)c2)n1`: the growth was 20.9% in test [1]; 10.5% in test [2]; 52.4% in [3]; 67.7% in test [4]; 55.9% in test [5]; 88.6% in test [6]. Also, the growth in [7] is 51.1%; in test [8] it was 54.1%; in test [9], 51%; in [10], 56.9%.

Turning to `Nc1nc(-c2ccccc2)c(CCCOc2ccc(NC(=O)CBr)cc2)c(=O)[nH]1`, the growth in test [1] was 117%; in test [2], 112%; in test [3], 98.3%; in test [4], 104%; in test [5] it was 92.1%; in test [6], 125%. Also, the figures for the growth in test [7], in test [9] and in test [10] were 125%, 99.1% and 106%, respectively.

As to `O=C(Nc1ccncc1)C(=O)c1cn(S(=O)(=O)c2ccccc2F)c2ccccc12`, the growth was 16.4% in test [1]; 9.83% (active) in test [2]; 35.2% in [3]; 69.3% in [4]; 57.1% in test [5]; 87.5% in test [6]. Further, the growth in [7] is 52%; in test [8], -27.1% (active); in test [9], 12.1%; in test [10], -17.7% (active).

Consider `COc1ccc2[nH]c(=O)c3c4ccccc4cn3c2c1`, for which the growth in test [1] is -27.2% (active); in test [2], -59.6% (active); in test [3], 24.4%; in [4], 31.4%; in test [5], 49.1%; in [6], 32.8%. The values for the growth in [7] and in test [10] were 16.8% and 24.8%, respectively.

For the molecule `O=C1NN(C(=O)c2ccc(Cl)cc2)C(c2ccccc2)=N/C1=C\c1ccc(F)cc1`, the growth in test [1] was 80.2%; in test [2] it was 60.3%; in test [3] it was 86.6%; in [4], 88.8%; in test [5], 99.1%; in test [6], 97.4%. Moreover, the growth in test [7] was 87.6%; in [8], 98.7%; in [9] it was 95.2%; in [10], 66.7%.

Turning to `N[C@H]1CN(C(=O)c2cc3cc(Br)c(F)c(F)c3[nH]2)C[C@@H]1O`, the growth was 108% in test [1]; 98% in test [2]; 100% in test [3]; 94.3% in [4]; 110% in [5]; 100% in [6]. Besides, the growth was 84.6% in test [7], 102% in test [8], 98.9% in test [9] and 100% in [10].

`OCCCCCCNc1ncnc2cc(Cl)ccc12`: the growth was 64.8% in [1]; 83.6% in test [2]; 94.1% in test [3]; 119% in test [4]; 76.2% in test [5]; 81.3% in test [6]. For the same molecule, the growth in test [7] was 112%; in [8], 92.4%; in test [9], 105%; in test [10], 95.7%.

For the molecule `CCN(CC)CCOC(=O)C(c1ccccc1)(c1ccccc1)C(C)C`, the growth in [1] was 84%; in test [2] it was 96%; in [3], 87%; in test [4] it was 87.2%; in [5], 94.8%; in test [6] it was 81.9%. Moreover, the growth in [7] was 78.2%; in test [8], 80.5%; in [10], 79.2%.

`O=C(N/N=C/C=C\c1ccccc1)C(=O)N/N=C/C=C/c1ccccc1`: the growth in [1] was 103%; in test [2], 102%; in test [3], 105%; in [4] it was 112%; in test [5], 112%; in test [6], 111%. Also, the growth is 106% in [7], 116% in [9] and 110% in test [10].

With `Cc1ccc(Cc2c(C=O)nc(N)[nH]c2=O)c2ccccc12`, the growth in [1] was 63.5%; in [2], 99.6%; in test [3] it was 89.6%; in test [4] it was 117%; in test [5] it was 97.6%; in test [6], 96.6%. Moreover, the growth in [7] is 106%; in test [9], 109%; in test [10], 103%.

For `COc1ccc2c(c1)[nH]c(=O)c1c3cccc(F)c3cn21`, the growth in [1] was 39.9%; in test [2] it was -49.8% (active); in [3], 27.4%; in test [4], 47.9%; in test [5] it was 47.8%; in test [6], 42.3%. Besides, the growth in [7] is 6.16% (active); in test [10], 15.8%.

Regarding `Clc1ccccc1-c1nc2ccccc2[nH]1`, the growth in test [1] is 116%; in test [2] it was 74%; in [3] it was 106%; in test [4], 54.4%; in test [5] it was 96.9%; in [6], 103%. Besides, the growth was 108% in [7], 102% in [8], 113% in [9] and -4.71% (active) in [10].

Take `C=C1CCC2C3(C)COC(c4c(OC)cccc4OC)OC3CCC2(C)C1C/C=C1/C(=O)OCC1O` (stereo not given): the growth was 34.7% in test [1]; -53.5% (active) in test [2]; 29.5% in test [3]; 49.3% in test [4]; 41.3% in test [5]; 71.6% in test [6]. The growth is 26.9% in test [7] and 30.9% in [10].
